The values that follow come from PubChem BioAssay (NCI).

Where “and” joins values, the source holds several entries; their conditions need not be identical. Equal values may be shown once. The panel holds about 79,000 compounds, 15% with a hit somewhere; the sample as a whole holds those more often. Calls of active or inactive are those of the source. Rule as the data show it: active = growth inhibition above about 70%; inactive = the rest.

This experiment in a line: NCI Yeast Anticancer Drug Screen. Data for the sgs1 mgt1 strain (AID 161).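 Also: 0% = growth of cultures given vehicle only.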 The note with it: S. cerevisiae sgs1 mgt1 strain, active compounds read high; at 50.0 µM unless noted. In short, it runs like this: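 Inhibition of yeast growth, normalised to vehicle-treated controls, is reported for a strain bearing genetic alterations in DNA damage repair.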
On to `COC(=O)C1(CC(=O)c2c(C)[nH]c3ccccc23)NC(=S)NC(=O)C1C#N` (stereo not given), for which the growth inhibition is -21.1% (inactive).
The same measure for `O=C1NC(N/N=C\C(O)C(O)C(O)CO)=N/C1=C/c1ccc(Cl)cc1` (stereo not given): 44.8% (inactive) and 35.1% (inactive).
The same measure for `O=c1[nH]c2cc(Cl)c([N+](=O)[O-])cc2o1`: -0.5% (inactive).
Next, `COc1cccc(-c2cc(=O)c3cc(C)cnc3[nH]2)c1`: 4.05% (inactive).
With `COc1cc2c3cc1Oc1cc(ccc1O)C[C@@H]1c4c(cc(OC)c(O)c4Oc4ccc(cc4)C[C@@H]3[N+](C)(C)CC2)CC[N+]1(C)C`, the growth inhibition is -40.4% (inactive).
The same measure for `CC(C)(CN1CCCCC1)C(=O)CC(SCCN)c1ccc(Cl)cc1` (stereo not given): 47.3% (inactive).
Next, `COc1cc(OC)c(I)cc1Cl`: 4.55% (inactive).
Next, `CCCCN1CCC(N)=NC1=O`: -9.1% (inactive); `CCO/C(C)=N\OC(=O)C(F)(F)F`: 6.55% (inactive).
Consider `COC(=O)c1nnn(-c2ccc(Cl)cc2C)c1C(=O)c1ccc(OC)cc1`, for which the growth inhibition was -11.8% (inactive).
The same measure for `CC(O)CNc1nc(N)[nH]c(=O)c1[N+](=O)[O-]` (stereo not given): 1.45% (inactive); for `CC1=NN(c2ccc(S(=O)(=O)O)cc2)C(=O)C1N=Nc1ccc(-c2ccc(N=Nc3ccc(O)c(C(=O)O)c3)c(C)c2)cc1C` (stereo not given): 17.3% (inactive); for `O=C(O)c1cc([N+](=O)[O-])cc([N+](=O)[O-])c1-c1ccccc1`: 6.2% (inactive).
As to `N#Cc1c(N2CCCC2)nsc1Nc1ccc(F)cc1`, the growth inhibition is 0.8% (inactive).
Next, `CC(C)CCO/N=C(\N)N=C(N)N`: 14.3% (inactive); `O=C(NSN1CCOCC1)c1ccccc1`: 30% (inactive); `O=C(NO)c1ccccc1`: 11.6% (inactive).
For the compound `N#CCCC(C#N)(CCC#N)C(N)=O`, the growth inhibition is -2.6% (inactive).
Next, `CCCCCCCCCCCCC(C)O` (stereo not given): -18.8% (inactive); `FC(F)(F)c1ccc2ccc3ccc(Cl)cc3c2c1`: -4.3% (inactive).
Next, `Nc1ncnc2c1ncn2CC(O)CN(CCO)CCO` (stereo not given): -3.7% (inactive); `CSC(N)=Nc1cccc2ccccc12`: -40.5% (inactive); `O=C(c1ccc([N+](=O)[O-])cc1)N(Cc1ccccc1)Cc1ccccc1` (tested in a mixture with another compound): -12.7% (inactive).
Next, `O=C(O)Cc1ccc(C(=O)O)cc1`: 5.8% (inactive); `C=C1c2nc3ccccc3n2C=C(c2ccccc2)N1c1ccc(OC)cc1`: -9.25% (inactive); `CC1CC(=O)Nc2nc3ccccc3n21` (stereo not given): -25.2% (inactive).
For the compound `COc1ccc2[nH]c3ccccc3c(=O)c2c1`, the growth inhibition is 8.8% (inactive).
The same measure for `OC1(C2(O)CCCC2)CCCC1`: 22% (inactive).
The same measure for `Cc1ccc(C(CC(=O)C(C)(C)CN2CCCCC2)SCCS(=O)(=O)O)cc1` (stereo not given): 11.1% (inactive).
As to `CC1=CC(=O)CC(C)(C)C1`, the growth inhibition is -1.7% (inactive).
Next, `C=C1CC(c2ccccc2)(c2cccs2)OC1=O` (stereo not given): 96.2% (active).
With `Cc1cc(=O)[nH]c2[nH]c(=O)ccc12`, the growth inhibition was -1.5% (inactive).
As for `Cn1c(=O)c2nc(SCC(=O)O)n(C)c2n(C)c1=O`, the growth inhibition was 7.4% (inactive).
In the case of `CCOC(=N)n1c(=O)n(C2=NCCN2)c2ccccc21`, the growth inhibition was -48.5% (inactive).
In the case of `CC(C)C1N(N2C(=O)CS(=O)(=O)C2C(C)C)C(=O)CS1(=O)=O` (stereo not given), the growth inhibition was -6.8% (inactive).
Next, `COC(=O)c1cccc(C(=O)OC)c1`: -14.4% (inactive) and 18.8% (inactive); `CC1=C(C)C(C#N)(C(=O)CBr)C(=N)O1` (stereo not given): 44% (inactive).
Next, `c1ccc2c(c1)ccc1c[n+]3ccccc3cc12`: 22.2% (inactive); `CN(C)c1c2ccccc2c(NC=O)c2ccccc12`: 11.7% (inactive).
`CNS(=O)(=O)c1ccc(C)c(C)c1`: the growth inhibition was 4.4% (inactive).
